Assay outcomes as filed in PubChem BioAssay.
Only some compounds are listed: those with a hit (about 22% of all), similar ones and a draw of the others.
Cycloheximide cs: counter-screen hit for Shiga toxin inhibitors, cycloheximide; AID 2314; cell reporter, cycloheximide protein synthesis inhibition counterscreen; max response, %; hit rate 12% among 300,000; in the data active means max response mostly above about 13%, no sharp cut-off; inactive means mostly below about 14%; further: read at 38.3 µM for the half of the compounds with a filed dose; 0% is about no effect
Pf growth 96h: inhibits malaria parasite growth, 96 h; P. falciparum luciferase reporter growth, 96 h; Potency, µM (doses to about 28.7 µM), for inactives: at the highest dose activity change, negative = inhibition, most hits filed as inhibitors; hit rate 6.9% among 320,000; further: potency means the concentration at half of the fitted maximal effect; on the % scale 0 is the no-effect control and ±100 the full control effect
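Compounds incubated with erythrocytes infected by luciferase-expressing P. falciparum (2% hematocrit, 0.05% parasitemia final) for 96 hours, 37 C in 5% CO2. Growth inhibition scored as decreased luciferase luminescence.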
LmPK inhibitor: inhibitors of Leishmania mexicana pyruvate kinase; Q27686; Potency, µM (top dose mostly 57.5 µM), inactives show at the highest dose activity change, negative = inhibition, hits mostly inhibitors; hit rate 0.37% among 290,000; AID 1721; purified LmPK, Kinase-Glo ATP luminescence, 1 h; further: potency means the concentration at half of the fitted maximal effect; on the % scale 0 is the no-effect control and ±100 the full control effect
Target sequence (Q27686 whole entry, looked up): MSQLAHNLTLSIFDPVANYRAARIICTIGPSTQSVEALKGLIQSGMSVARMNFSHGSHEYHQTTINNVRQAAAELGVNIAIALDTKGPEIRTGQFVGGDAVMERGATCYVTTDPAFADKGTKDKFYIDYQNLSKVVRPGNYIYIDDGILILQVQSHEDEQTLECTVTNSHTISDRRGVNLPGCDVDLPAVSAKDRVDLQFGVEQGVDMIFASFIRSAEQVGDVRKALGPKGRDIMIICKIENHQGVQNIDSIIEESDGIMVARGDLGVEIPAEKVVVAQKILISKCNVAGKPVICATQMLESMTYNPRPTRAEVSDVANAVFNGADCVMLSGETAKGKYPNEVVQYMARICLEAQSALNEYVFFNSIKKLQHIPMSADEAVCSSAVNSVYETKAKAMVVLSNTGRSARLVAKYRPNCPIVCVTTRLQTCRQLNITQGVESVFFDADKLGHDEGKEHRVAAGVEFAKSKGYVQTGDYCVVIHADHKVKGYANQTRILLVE
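Purified LmPK (0.1 nM) converted ADP (0.1 mM) to ATP with PEP (0.5 mM) in imidazole buffer pH 7.2 with KCl and MgCl2, 1 h at room temperature. ATP was read by Kinase-Glo luminescence; data normalized to uninhibited and no-enzyme controls.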
Pf growth 48h: P. falciparum growth inhibition at 48 hours (one generation); P. falciparum luciferase growth in erythrocytes, 48 h; hit rate 5.9% among 310,000; AID 504832; Potency, µM (top dose mostly 28.7 µM), without a hit: at the top dose activity change, negative = inhibition, actives largely listed as inhibitors; further: potency means the concentration at half of the fitted maximal effect; on the % scale 0 is the no-effect control and ±100 the full control effect
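First compound was added to culture medium, then infected red cells at 0.1% parasitemia and 2% hematocrit (final). After incubation at 37 C under 5% CO2, luciferase detection reagent was dispensed and light output recorded.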
Shiga toxin inh: Shiga toxin inhibition; Vero cells, Shiga toxin protein synthesis inhibition reporter; inhibition, % at 38.7 µM; hit rate 9.2% among 290,000; in the data active means inhibition mostly above about 28%, no sharp cut-off; inactive means mostly below about 43%; further: 0% is about no effect
* = called active by the depositor; ! = not active in a repeat; [ ] = another dose, or the depositor's remark. Unless noted, the call rests on the fitted dose curve; in most records, active means well fitted inhibition curve with a large enough effect; inconclusive means small, poorly fitted or top-dose-only effect, or another doubt; inactive means no such curve, though single readings can be large or run the other way.

COc1cccc(C2=CC(c3ccc(OC)c(OC)c3OC)n3nnnc3N2)c1 (centres undefined) was read as Cycloheximide cs 35*, Pf growth 96h 18%, LmPK inhibitor -5%, Pf growth 48h 18% and Shiga toxin inh 92*.
Screening COC(=O)Cc1ccc(OC(=O)c2cccc(S(=O)(=O)N3CCN(C)CC3)c2)cc1 returned Pf growth 96h 18% and Pf growth 48h -8%.
For COc1ccc(C(=O)Nc2nnc(SCC(=O)NCc3ccco3)s2)c(OC)c1 the results were Cycloheximide cs 35*, Pf growth 96h 16%, LmPK inhibitor -1%, Pf growth 48h 94% and Shiga toxin inh 33*.
For Cc1ccc(C2C=C(c3ccc4c(c3)OCO4)Nc3ncnn32)cc1 (centres undefined) the results were Cycloheximide cs -1, Pf growth 96h 12µM*, LmPK inhibitor -3%, Pf growth 48h inconclusive and Shiga toxin inh 17.
Screening CCCC1Cc2c(sc(NC(=S)NC(=O)c3ccccc3)c2C#N)CO1 (centres undefined) returned Cycloheximide cs -1, Pf growth 96h inconclusive, LmPK inhibitor 0%, Pf growth 48h 3% and Shiga toxin inh -1.
Screening CCOc1ccc(Br)cc1S(=O)(=O)NCc1ccc(S(N)(=O)=O)cc1 returned Cycloheximide cs -2, Pf growth 96h -19%, LmPK inhibitor 0%, Pf growth 48h -7% and Shiga toxin inh -8.
`CN1CCN(C2=C(Cl)C(=O)N(CCc3ccccc3)C2=O)CC1` gave Cycloheximide cs 48*, Pf growth 96h -92%, LmPK inhibitor 5%, Pf growth 48h 52% and Shiga toxin inh 40*.
COc1ccc(OCc2cccc(C(=O)Nc3ccc(CN4CCCCC4)cc3)c2)cc1 was read as Cycloheximide cs 127*, Pf growth 96h inconclusive, LmPK inhibitor 1%, Pf growth 48h inconclusive and Shiga toxin inh active.
`Cn1c(/C=C/c2ccccc2)nc2ccccc2c1=O` gave Cycloheximide cs 28*, Pf growth 96h -19%, LmPK inhibitor -2%, Pf growth 48h 17% and Shiga toxin inh 57*.
CC1(C)CC(=O)C2=C(C1)Nc1ccccc1NC2c1nc2ccccc2[nH]1 (centres undefined) was read as Cycloheximide cs 42*, Pf growth 96h inconclusive, LmPK inhibitor 0% and Shiga toxin inh 118*.
For CCOC(=O)c1nncc(-c2ccccc2)n1 the results were Pf growth 96h inconclusive and Pf growth 48h 33%.
Screening CC1CC(=O)N(CC(=O)Nc2ccccc2F)c2ccccc2S1(=O)=O (centres undefined) returned Cycloheximide cs -4, Pf growth 96h 3%, LmPK inhibitor 0%, Pf growth 48h 13% and Shiga toxin inh -1.
CC(/C=N/Nc1nc(C)cc(=O)[nH]1)=C\c1ccccc1 was read as Cycloheximide cs 42*, Pf growth 96h 31%, LmPK inhibitor -2%, Pf growth 48h -8% and Shiga toxin inh 60*.
Screening COc1ccc(OCc2cc(C(=O)N(C)C3CCOC3)no2)c(Cl)c1 (centres undefined) returned Cycloheximide cs 27*, Pf growth 96h -26%, LmPK inhibitor 0%, Pf growth 48h 23% and Shiga toxin inh 43.
CC(Sc1ccccn1)C(=O)Nc1ccccc1 (centres undefined) was read as Cycloheximide cs 40*, Pf growth 96h inconclusive, LmPK inhibitor 5%, Pf growth 48h 60% and Shiga toxin inh 76*.
CCOC(=O)C1=C[C@@H](C(=O)OCC)[C@@H]2C3=C(C(=O)C2(C)C)[C@H](c2ccccc2)[C@@H]2C(=O)N(c4ccccc4)C(=O)[C@@H]2[C@@H]3C1 was read as Cycloheximide cs -2 and Shiga toxin inh -5.
`Cc1ccc(C)c(OCc2ccc(C(=O)Nc3ccc([N+](=O)[O-])cn3)o2)c1` gave Pf growth 96h -40% and Pf growth 48h inconclusive.
Screening COc1cc(C(=O)Nc2ccc3nc4n(c(=O)c3c2)CCCCC4)cc(OC)c1OC returned Cycloheximide cs 14, Pf growth 96h 2.6µM*, LmPK inhibitor 1%, Pf growth 48h -8% and Shiga toxin inh 28.
For C/C(=N\NC(=O)c1cccs1)c1cccnc1 the results were Cycloheximide cs 17, Pf growth 96h 35%, LmPK inhibitor 6%[11.5 µM], Pf growth 48h 42% and Shiga toxin inh 72.
For N#Cc1c(NC(=O)c2cnccn2)sc2c1CCCC2 the results were Cycloheximide cs 66*, Pf growth 96h 73%, LmPK inhibitor -8%, Pf growth 48h 175% and Shiga toxin inh 75*.
COc1ccc(-c2nc(C#N)c(NCCc3ccccc3)o2)cc1OC was read as Cycloheximide cs 22*, LmPK inhibitor -1%, Pf growth 48h 13% and Shiga toxin inh 50.
Screening C/C(=N\NC(N)=S)c1ccc(-n2ccnc2)cc1 returned Cycloheximide cs -3, Pf growth 96h inconclusive, LmPK inhibitor 4%, Pf growth 48h inconclusive and Shiga toxin inh -6.
CCCCC(=O)Nc1cccc(-c2nnc(-c3ccccc3)o2)c1 was read as Cycloheximide cs 35*, Pf growth 96h 64%, LmPK inhibitor 0%, Pf growth 48h inconclusive and Shiga toxin inh 43*.
Screening CCN1CCN(CCC(=O)Nc2ccccc2C)CC1 returned Cycloheximide cs 0, Pf growth 96h 8%, LmPK inhibitor -3%, Pf growth 48h -2% and Shiga toxin inh -3.
CCCOc1ccc(C(=O)NC(=S)N2CCN(c3cc4c(cc3F)c(=O)c(C(=O)O)cn4CC)CC2)cc1 was read as Cycloheximide cs 0, Pf growth 96h 7%, LmPK inhibitor 9%, Pf growth 48h 15µM* and Shiga toxin inh -5.
O=C(NC(=S)NCCc1ccccc1)C1CCCCC1 was read as Cycloheximide cs 34*, Pf growth 96h -1%, LmPK inhibitor 1%, Pf growth 48h -22% and Shiga toxin inh 55*.
`Cc1cc(Cl)ccc1NC(=O)CCC(=O)O` gave Cycloheximide cs -4, Pf growth 96h 13%, LmPK inhibitor 3%, Pf growth 48h 10% and Shiga toxin inh -8.
Cc1cc(C)cc(OCC(=O)Nc2ccc(F)cc2)c1 was read as Cycloheximide cs 14, Pf growth 96h -64%, LmPK inhibitor 6%, Pf growth 48h inconclusive and Shiga toxin inh 36.
COc1cccc(C2=NN(C(C)=O)C(c3cccs3)C2)c1 (centres undefined) was read as Cycloheximide cs 21*, Pf growth 96h 7%, LmPK inhibitor 2%, Pf growth 48h 21% and Shiga toxin inh 30.
Screening CCCC[C@H](CN[C@@H](CNC)[C@H](C)CC)NCCC12CCC(CC1)C2 returned Cycloheximide cs 1, Pf growth 96h 2.6µM*, LmPK inhibitor -6%, Pf growth 48h inconclusive and Shiga toxin inh -3.
COc1cccc(C2=Nn3c(nnc3-c3ccc(OC)cc3OC)SC2)c1 was read as Cycloheximide cs -4 and Shiga toxin inh 3.
CCN1CCCC1CN(Cc1cc2ccc(C)cc2[nH]c1=O)C(=S)Nc1ccc(OC)cc1OC (centres undefined) was read as Cycloheximide cs 1, Pf growth 96h 19%, LmPK inhibitor 2%, Pf growth 48h inconclusive and Shiga toxin inh -10.
